The source of these data is PubChem BioAssay AID588475 (Sanford-Burnham Center for Chemical Genomics, 2011).

The campaign covered roughly 350,000 compounds. About 2,100 (0.6%) were called active.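 How the source made its calls: active means inhibition of the ligand-induced calcium signal above about 50% at the single tested concentration (limit read from the data); inactive means the rest.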 The entries come from a sample that favours actives as a whole.

The assay can be described thus: blockers of CRF-evoked CRF-R2/CRF-BP calcium response – cell-based, HEK293, calcium dye fluorescence, uHTS, primary screen (AID 588475). The following applies: CRF-induced calcium fluorescence, at 11.8 µM, stronger effect = higher value.
Consider `COC(=O)c1ccccc1NS(=O)(=O)c1ccc2[nH]c(=O)[nH]c2c1`, for which the inhibition – broadly, the change of the read-out against control, counted positive when it falls – was 17.7% (inactive). Then `O=C(N/N=C/c1cccc2cccnc12)[C@H]1C[C@@H]1c1ccccc1`, with -18.3% (inactive); and `CCOC(=O)C1=NNC2(c3ccc(Cl)cc3)C(=O)N(c3cc(C)cc(C)c3)C(=O)C12` (stereo unspecified), with 17.3% (inactive); and `COC(=O)Cn1cnc2scc(-c3ccc(C)c(C)c3)c2c1=O`, with 0.19% (inactive). Then `CCOC(=O)N1CCC(NC(=O)C(NS(=O)(=O)c2ccc3c(c2)CCN3C(=O)CC)C(C)C)CC1` (stereo unspecified), with -2.51% (inactive); and `CCc1nnc(NC(=O)CSc2nnnn2-c2cccc(C(C)=O)c2)s1`, with 54.4% (active); and `O=C(CCC(=O)c1ccccc1)NCc1cccc(C(F)(F)F)c1`, with -4.39% (inactive). `Cc1cccc(CS(=O)(=O)c2ncc(Cl)c(C(=O)Nc3ccc(F)cc3)n2)c1`: the inhibition was 52.3% (active).

In the case of `CCc1ccc(CN(C)C(C)C(=O)Nc2ccc(S(=O)(=O)N3CCCC3)cc2)cc1` (stereo unspecified), the inhibition is -10.1% (inactive). As for `CC1=C(C(N)=O)C(c2sccc2C)n2nnnc2N1` (stereo unspecified), the inhibition is -23.7% (inactive). Then `COCC(=O)N1CCc2ccc(NC(=O)c3ccccc3Cl)cc2C1`, with 6.03% (inactive); and `COc1ccc([N+](=O)[O-])cc1N(CC(O)CN(CC(C)C)CC(C)C)S(=O)(=O)c1ccc(C)cc1` (stereo unspecified), with -23.4% (inactive). Then `Cc1cc(C(=O)OC(C)C(=O)NC2CCCCC2C)c(C)o1` (stereo unspecified), with -2.53% (inactive); and `CCC(C)[C@H](NC(=O)N1CCn2c1nc1ccccc12)C(=O)NCc1ccc(OC)cc1` (stereo partly specified), with 52.2% (active).

Regarding `CCn1nc(C)c(NC(=O)/C=C/c2ccc(OC)c(COc3ccc(Br)cc3)c2)c1C`, the inhibition is 30.8% (inactive).

Turning to `CCCOc1ccc(CNC(=O)C2CCN(c3nn4c(=O)cc(C)nc4s3)CC2)cc1`, the inhibition is 4.13% (inactive). The same measure for `CCOc1ccc(N(CC(=O)Nc2ccccc2F)S(=O)(=O)c2c(C)[nH]c(=O)[nH]c2=O)cc1`: -6.15% (inactive). Then `Cc1ccc(S(=O)(=O)/N=C(\CN2CCOCC2)N2CCOCC2)cc1`, with 12.5% (inactive); and `CCc1ccc(C(=O)NC(=S)Nc2ccccc2N2CCOCC2)cc1`, with 125% (active); and `COc1ccc(OC)c(CNC(=O)Cn2nc(C)c3c(C)n(-c4ccc(C)cc4)nc3c2=O)c1`, with 9.58% (inactive). As for `COc1cc(OC)cc(C(=O)N[C@H](C(=O)OCC(=O)NC(C)c2ccccc2)C(C)C)c1` (stereo partly specified), the inhibition was -108% (inactive). Then `COCCN1CCn2c(nc3cc(NS(C)(=O)=O)ccc32)C1`, with -7.04% (inactive); and `Cc1nn(C)c(Oc2ccccc2)c1CCNS(=O)(=O)c1ccc(F)cc1`, with -3.36% (inactive); and `CC(=O)NNC1=Nc2ccccc2N(C)C(C)C1` (stereo unspecified), with 19% (inactive). The same measure for `COc1cccc(NC(=S)C(C#N)=C2N(C)c3ccccc3N2C)c1`: 79.1% (active); for `O=C(CSc1nnnn1-c1ccc(O)cc1)c1ccc(F)cc1`: 4.96% (inactive).

As to `O=C(Nc1cccc(F)c1)c1coc(=O)c(Br)c1`, the inhibition is 102% (active). The same measure for `CN1CCN(C2=NCCO2)CC1`: 0.22% (inactive). The same measure for `C[C@@H]1CN([C@H](C)CO)C(=O)CCCn2nncc2CO[C@@H]1CN(C)C(=O)OCc1ccccc1`: -0.52% (inactive); for `COc1cc(OC)cc(-c2c(C#Cc3ccsc3)c3cc(-c4ccc(SC)cc4)ccc3n2C)c1`: 1.84% (inactive). The same measure for `COc1cc(NC(=O)c2ccccc2NS(=O)(=O)c2ccc(Cl)s2)cc(OC)c1`: 90.5% (active).

As for `COC(=O)C1=CN(Cc2ccc(OC)cc2)C=C(C(=O)OC)C1c1ccc(O)c(OC)c1`, the inhibition was -26.4% (inactive). The same measure for `COc1ccccc1C(=O)N1CCN=C1SCc1cccnc1`: 11.4% (inactive).

As to `O=C(Nc1ccc(S(=O)(=O)N2CCOCC2)cc1)c1ccc2ncsc2c1`, the inhibition was 1.25% (inactive). In the case of `O=C1c2cccc3cccc(c23)C(=O)N1c1cccc(O)c1`, the inhibition is 4.66% (inactive).

For `CC(=O)c1cccc(-n2nnnc2SCC(=O)NNC(=O)C2CCCCC2)c1`, the inhibition is 12.7% (inactive). With `O=S(=O)(NCc1ccc2c(c1)OCO2)c1cccc2nsnc12`, the inhibition was -14.6% (inactive). Then `COc1ccc(NC(=O)CSc2nnnn2-c2cccc(OC)c2)cc1`, with 8.16% (inactive); and `CC1CN/C(=C\C(=O)c2ccc(Br)cc2)C(=O)N1` (stereo unspecified), with 12.3% (inactive). Then `CCn1c(SCC(=O)NC2CC2)nnc1-c1ccccn1`, with 2.34% (inactive). Then `CCOP(=O)(OCC)C(Nc1cccc(C)c1)c1ccc(F)cc1` (stereo unspecified), with -6.82% (inactive); and `COc1ccc(/C=C2\SC(=S)N(CCC(=O)N3CCOCC3)C2=O)cc1OC`, with -7.34% (inactive).

Turning to `COc1ccc(S(=O)(=O)N2CCOCC2)cc1NC(=O)CSc1cc(C)ccc1C`, the inhibition was 1.57% (inactive). With `CCn1c(SCC(=O)NC2CC2)nnc1-c1ccncc1`, the inhibition was 52% (active). In the case of `CNC(=O)/C(=C\C=C\c1ccccc1)NC(=O)c1ccc([N+](=O)[O-])cc1`, the inhibition is 4.28% (inactive). Then `Nc1nc(SCC(=O)Nc2cc(C(F)(F)F)ccc2Cl)[nH]c(=O)c1NC(=O)c1ccco1`, with 0.81% (inactive). As to `OC(C#CCN1CCOCC1)(c1ccccc1)C1CCCCC1` (stereo unspecified), the inhibition is -6% (inactive). Then `Cc1ccnc(N2CCCC(C(=O)NC3CC3)C2)n1` (stereo unspecified), with 50.4% (active); and `COc1ccc(NC(=O)C2=C(C)NC(=O)NC2c2ccccc2[N+](=O)[O-])cc1` (stereo unspecified), with -10% (inactive); and `COc1ccc(C(=O)NC(=S)Nc2ccc(Cl)cn2)cc1OC`, with -25.3% (inactive). The same measure for `NC(=O)C1(N2CCCCC2)CCN(C2CC(=O)N(Cc3ccc(N4CCCC4=O)cc3)C2=O)CC1` (stereo unspecified): -8.44% (inactive); for `Cc1ccc(NS(=O)(=O)c2ccc(N/N=C/c3ccccc3OCC(=O)O)c([N+](=O)[O-])c2)c(C)c1`: 63.5% (active). As to `Cn1c(SCC(=O)N2CCCCC2)nc2c(c1=O)SCC2`, the inhibition is -10.6% (inactive). The same measure for `CC1=CC(=C(C#N)c2nc3ccccc3s2)C=C(C)N1c1ccc(F)cc1F`: -130% (inactive). Then `COc1cc(/C=C(/NC(=O)c2ccc(Cl)cc2Cl)C(=O)O)cc(OC)c1OC`, with -5.5% (inactive); and `O=C(NNC(=O)c1ccccc1O)c1ccccc1O`, with 24.2% (inactive); and `Cc1cccc(NC(=O)c2nc(S(=O)(=O)Cc3ccccc3)ncc2Cl)c1`, with 45.5% (inactive). Regarding `COc1ccc(CCNC(=O)c2nnc(CS(=O)(=O)c3ccccc3)o2)cc1OC`, the inhibition is -36.1% (inactive). The same measure for `CN(C)CCN(C(=O)CN1C(=O)c2ccccc2C1=O)c1nc2cc3c(cc2s1)OCCO3`: 85.2% (active). Then `O=C(O)CC(SCC(=O)Nc1ccc(Br)cc1)C(=O)O` (stereo unspecified), with 57.3% (active). Then `O=C(NCC(=O)N(CC1CCCO1)C(C(=O)NC1CCCCC1)c1ccccc1)c1ccco1` (stereo unspecified), with 2.38% (inactive); and `CCc1nn(CCCC(=O)NCc2ccc(C)cc2)c(=O)c2cc3occc3n12`, with -4.08% (inactive); and `CCOC(=O)CN1CCC(c2ccccc2)CC1`, with -2.05% (inactive).

Turning to `O=C(CSc1nnc(CNC(=O)c2ccc(F)cc2)o1)Nc1ccc2c(c1)OCO2`, the inhibition was -5.95% (inactive). The same measure for `COc1cccc(C(=O)N2CCCC(CCC(=O)NCc3ccc(F)c(F)c3)C2)c1` (stereo unspecified): 50.4% (active); for `COc1ccc2nc(N3C(=O)C(O)=C(C(=O)c4ccco4)C3c3ccco3)sc2c1` (stereo unspecified): 3.47% (inactive); for `COc1ccc(C2=NOC(Cn3nc(C(=O)NCc4ccc5c(c4)OCO5)cc3-c3ccccc3)C2)cc1` (stereo unspecified): 1.87% (inactive). In the case of `Clc1ccc(Cl)c(Oc2ccc(Oc3nc(Cl)ccc3Cl)cc2)n1`, the inhibition was 55.5% (active). For `CCn1c(SCC(=O)NC2CC2)nnc1-c1ccccc1OC`, the inhibition was 18.7% (inactive). Turning to `COc1ccccc1-n1c(C)nc2cc(C(=O)NCc3ccc4c(c3)OCO4)ccc21`, the inhibition is 20.9% (inactive). On to `Cc1ccc(NC(=O)NC2CCCCC2)cc1S(=O)(=O)N1CCOCC1`, for which the inhibition was 5.45% (inactive).

Take `CC(C)[C@H](NC(=O)N1CCn2c1nc1ccccc12)C(=O)NCc1ccc2c(c1)OCO2`: the inhibition was -3.94% (inactive).

For the molecule `COc1cc(-c2nnc(NC(=O)C3=COCCO3)o2)cc(OC)c1OC`, the inhibition is -9.37% (inactive).

Take `Cc1cccc(-c2nc(CS(=O)CC(=O)NC(C)CCc3ccccc3)c(C)o2)c1` (stereo unspecified): the inhibition was -5.77% (inactive).

Regarding `Cc1cccc(OC(C)C(=O)N2CCc3ccccc3C2)c1` (stereo unspecified), the inhibition is 16.6% (inactive). The same measure for `O=C(C1CC(=O)N(c2ccc(Br)cc2)C1)N1CCCC1` (stereo unspecified): 76.7% (active); for `c1ccc(CCN2CN=C(Nc3nc4ccccc4o3)NC2)cc1`: 13.5% (inactive); for `O=S(=O)(Nc1cc(Cl)ccc1N1CCOCC1)c1ccccc1Cl`: 3.16% (inactive). Then `CCc1cc(=O)oc2c(C)c(OCC(=O)N3CC[C@@]4(O)CCCC[C@H]4C3)ccc12`, with -9.77% (inactive); and `O=C(COC(=O)c1ccc(O)cc1O)NC(=O)c1ccccc1`, with -7.02% (inactive); and `Cc1ccc(C(=O)Nc2ccccc2C(=O)NC2CCCCC2)cc1S(=O)(=O)N1CCOCC1`, with 72.2% (active).

With `Cc1ccc(CNC(=O)CCNC(=O)Cn2ccc3ccccc3c2=O)cc1`, the inhibition is 87.1% (active).

In the case of `N#C/C(=C(/O)Cc1cccc2ccccc12)c1nc2ccccc2s1`, the inhibition is 60.4% (active). For the molecule `COC(=O)C1=CO[C@@H](O[C@@H]2O[C@H](CO)[C@@H](O)[C@H](O)[C@H]2O)C2C1C[C@H](O)[C@@H]2C` (stereo partly specified), the inhibition was 1.31% (inactive). `COc1ccc(C)cc1NC(=O)Nc1ccccc1SC`: the inhibition was 23.5% (inactive). The same measure for `COc1cccc(NC(=O)Nc2ccc(F)cc2)c1`: -2.92% (inactive). Take `O=C(c1[nH]ncc1-c1ccc(Cl)cc1)C1CO1` (stereo unspecified): the inhibition was 98.5% (active). Regarding `Cc1nn(-c2ccccc2)c(Cl)c1/C=C/C(=O)c1ccc(O)cc1`, the inhibition is 57.7% (active). The same measure for `CSc1nnc(NC(=O)c2nc(S(=O)(=O)Cc3ccc(C)cc3)ncc2Cl)s1`: 25.7% (inactive); for `CC1(C)C/C(=N/Nc2ccc([N+](=O)[O-])cc2[N+](=O)[O-])C(C)(C)O1`: -6.77% (inactive). The same measure for `OCC1OC(n2cnc3c(N4CCCC4)ncnc32)C(O)C1O` (stereo unspecified): -7.64% (inactive). For the molecule `CC(C)Oc1ccc(Cc2n[nH]c(=S)n2Cc2ccccc2)cc1Cl`, the inhibition is 2.65% (inactive).

For the molecule `CCC(C)C(NC(=O)C1CCC(=O)N1C(=O)OCc1ccccc1)C(=O)NC(C(=O)N1CCCC1C(N)=O)C(C)CC` (stereo unspecified), the inhibition is 2.28% (inactive). Then `CC(NC(=O)COC(=O)C1CCN(S(=O)(=O)c2ccccc2C(F)(F)F)CC1)c1ccccc1` (stereo unspecified), with -1.56% (inactive); and `O=C(COc1ccc(Cl)cc1)NCCSc1ccccc1`, with 9.25% (inactive); and `COc1cc(C2C(C#N)=C(N)Oc3n[nH]c(-c4ccccn4)c32)cc(OC)c1OC` (stereo unspecified), with 52.2% (active).
